We go through seven compounds from PubChem BioAssay (NCATS).

Assay [1] has as its target Lysosomal acid glucosylceramidase (Homo sapiens) (UniProt P04062). The assay can be described thus: Glucocerebrosidase-p2 (AID 348; in the data active = potency below about 10 µM; also: potency is read from the fitted curve at half-maximal effect). To be noted: purified GBA, blue fluorogenic substrate, 40 min. The gist of the method: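 Normal human glucocerebrosidase (0.2 nM) with blue fluorogenic substrate (80 uM final) in citrate/phosphate pH 5.9 with 10mM sodium taurocholate, 0.01% tween-20; 40 min RT, NaOH/glycine stop; fluorescence Ex 365/Em 440; AC50 from a titration from 0.6 nM upwards.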

A short description of assay [2]: AP1 Signaling Pathway (AID 357; active = well fitted curve in either direction with a large enough effect, not every such curve was filed as active;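 also: ME-180 reporter cells stimulated with EGF at its EC50 level; % is scaled to controls: 0 for no effect and ±100 for the full control effect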). The note with it: ME-180 AP-1-bla reporter, EGF-induced, beta-lactamase ratio, 5 h; at 7.69 µM (top of the series) unless noted. The gist of the method: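 Beta-lactamase reporter under AP-1 response element, ME-180 background. Stimulus: EC50 EGF. Compound exposure 5 h, 37 °C. Detection: CCF4, 2.5 h RT, 460/530 nm. Values: AC50 from titration.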

For assay [3], the target named is Cytochrome P450 1A2 (Homo sapiens) (UniProt P05177). Kind of assay: p450-cyp1a2 (AID 410). Also: potency is read from the fitted curve at half-maximal effect.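 As to activity change, negative = inhibition: -100% = full effect of reference inhibitor.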 To be noted: recombinant CYP1A2, luciferin-ME demethylation, luminescence; series mostly up to 57 µM. The gist of the method: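 Luminescent demethylation readout: Luciferin-ME (100uM, equal to Km) turned over by 20nM CYP1A2 for 60 min at room temperature after NADPH regeneration addition, following 10 min compound preincubation. Normalization used 57 uM furafylline as full inhibition.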

The nature of assay [4]: Stat Signaling Pathway (AID 446; active = well fitted curve in either direction with a large enough effect, not every such curve was filed as active;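 also: ME-180 cervical cancer cells given 40 pM IL-6 alongside compound; SIE-controlled beta-lactamase reporter measured as 460/530 nm FRET emission ratio; % is scaled to controls: 0 for no effect and ±100 for the full control effect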). To be noted: ME-180 (cervical carcinoma) SIE beta-lactamase reporter, IL-6 stimulated, 5 h; at 7.69 µM (top of the series) unless noted. The gist of the method: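 Overnight-plated ME-180 cells bearing a STAT Inducible Element beta-lactamase reporter; 5 h co-exposure to compound and 40 pM IL-6; values normalized to 300 pM IL-6 and 125 nM JAK inhibitor controls.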

The target in assay [5] is Glucocorticoid receptor (Homo sapiens) (UniProt P04150). The assay can be described thus: GR-EFC Redistribution (AID 451). Also: potency is read from the fitted curve at half-maximal effect. To be noted: CHO-K1 GR-EFC translocation, beta-gal luminescence, 2 h. The gist of the method:
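CHO-K1 cells expressing nuclear EA and GR-ED fragments of b-gal; compounds titrated up to 46 uM final, 2 h at 37 C. GR nuclear translocation read as complemented b-gal luminescence after 1 h RT detection.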

Assay [6] deals with Mitogen-activated protein kinase 10 (Mus musculus) (UniProt Q61831). Kind of assay: JNK3 AlphaScreen Assay (AID 530; active = well fitted curve in either direction with a large enough effect, not every such curve was filed as active;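 also: kinase came from lysate of stimulated human HepG2 cells; signal reports phosphorylation of biotinylated GST-cJun 1-79 at Ser73 with 10 µM ATP; % is scaled to controls: 0 for no effect and ±100 for the full control effect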). The note with it: JNK3 lysate, c-Jun phosphorylation; series mostly up to 57.1 µM. The gist of the method:
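Activity was read by AlphaScreen after JNK3-containing HepG2 lysate (cytokine pre-activated) phosphorylated biotinylated GST-cJun with 10 uM ATP at room temperature. Phospho-Ser73 cJun antibody with Protein-A acceptor beads provided detection.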
For orientation: In Alpha technology, singlet oxygen from a donor bead excites a nearby acceptor bead.

Assay [7] deals with 3',5'-cyclic-AMP phosphodiesterase 4B (Homo sapiens) (UniProt Q07343). The assay can be described thus: qHTS Assay for Inhibitors of PDE-IV (AID 607; active = well fitted activation curve with a large enough effect in the main read-out, with a control signal flat, not every such curve was filed as active; also: % of control where 0% means no effect). To be noted: HEK293 ACTOne CNG channel cells, membrane potential fluorescence; series mostly up to 22.9 µM. The procedure, abridged: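 Live HEK293 cells with a modified cyclic nucleotide-gated (CNG) channel report intracellular cAMP via membrane-potential dye fluorescence (ex 535/em 590 nm). Endogenous PDE-IV was targeted. Compounds were tested at up to 22.9 uM final; RO 20-1724 100 uM served as control.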

The nature of assay [8]: qHTS Assay for Lipid Storage Modulators (AID 1519). To be noted: Drosophila S3 cells, BODIPY lipid droplet/cell ratio, laser cytometry, cells loaded with oleic acid; for activity change, negative = inhibition: at 57.5 µM (top of the series). The gist of the method:
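Cells seeded at 5,000 per well were treated with compounds over a concentration series and loaded with oleic acid (400 uM, as added). Lipid droplet fluorescence (488 nm excitation, 500-530 nm channel) was read by laser-scanning cytometry and normalized to 20 uM Triacsin C.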
(In general: Quantitative high-throughput screening tests each substance at several concentrations.)

Assay [9] in a line: Primary qHTS for small molecule stabilizers of the endoplasmic reticulum resident proteome: Secreted ER Calcium Modulated Protein (SERCaMP) assay (AID 1508630; active = well fitted curve in the direction sought with a large enough effect; an effect the other way counts as inactive or inconclusive; also: % is scaled to controls: 0 for no effect and ±100 for the full control effect). The note with it: SH-SY5Y GLuc-SERCaMP (Gaussia luciferase released on ER calcium loss) secretion, thapsigargin, luminescence; series mostly up to 38.4 µM. The gist of the method:
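The SH-SY5Y reporter protocol was run at 3 concentrations up to 38.3 uM (primary) or 11 concentrations (follow-up): 16 h compound, 100 nM thapsigargin for 4 h, then extracellular luciferase luminescence.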

For assay [10], the target named is Cytochrome P450 2C9 (Homo sapiens) (UniProt P11712). Kind of assay: qHTS Assay for Inhibitors and Substrates of Cytochrome P450 2C9 (AID 883; active = well fitted curve in the direction sought with a large enough effect; an effect the other way counts as inactive or inconclusive; also: potency is read from the fitted curve at half-maximal effect; nearly all actives have a fitted effect of over 60% in size). To be noted: recombinant CYP2C9, luciferin-H luminescence, 60 min; series mostly up to 57.1 µM. The procedure, abridged:
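Signal: luciferase luminescence reporting luciferin produced by CYP2C9. Conditions: 10nM enzyme, Luciferin-H 100uM at KM, 25mM KPO4, 37C, 60 min NADPH-driven reaction. Reference: 57uM sulphaphenazole as 100% inhibition.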

Assay [11] deals with Cytochrome P450 3A4 (Homo sapiens) (UniProt P08684). The assay can be described thus: qHTS Assay for Activators of Cytochrome P450 3A4 (AID 885; active = well fitted curve in the direction sought with a large enough effect; an effect the other way counts as inactive or inconclusive; also: nearly all actives have a fitted effect of over 65% in size). The note with it: recombinant CYP3A4, Luciferin-PPXE luminescence, 60 min; series mostly up to 57.1 µM. The gist of the method: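 Using 20nM recombinant human CYP3A4 in potassium phosphate (200mM), substrate Luciferin-PPXE at 25uM, luminescent luciferin detection followed a 60-min RT NADPH reaction; data scaled to 57 uM ketoconazole.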

For assay [12], the target named is Glucocorticoid receptor (Homo sapiens) (UniProt P04150). Kind of assay: GR-GFP Redistribution (AID 450;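 active = compounds whose dose series gives a full or clear partial fitted curve of increased nuclear translocation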; also: potency is read from the fitted curve at half-maximal effect). The note with it: U2OS GR-GFP nuclear translocation, laser cytometry, 2 h.
Assay [13] addresses Cytochrome P450 3A4 (Homo sapiens) (UniProt P08684). The assay can be described thus: qHTS Assay for Inhibitors and Substrates of Cytochrome P450 3A4 (AID 884; active = well fitted curve in the direction sought with a large enough effect; an effect the other way counts as inactive or inconclusive; also: % is scaled to controls: 0 for no effect and ±100 for the full control effect; nearly all actives have a fitted effect of over 50% in size). To be noted: recombinant CYP3A4, Luciferin-PPXE luminescence; series mostly up to 57.1 µM. The gist of the method:
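Luminescent readout of luciferin produced by CYP3A4 (20 nM) dealkylation of Luciferin-PPXE, 25 uM (its KM). NADPH-driven reaction ran 60 min at RT after 10 min compound preincubation; data scaled to 57 uM ketoconazole as 100% inhibition.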

Assay [14] addresses Cytochrome P450 2C19 (Homo sapiens) (UniProt P33261). The assay can be described thus: qHTS Assay for Inhibitors and Substrates of Cytochrome P450 2C19 (AID 899; active = well fitted curve in the direction sought with a large enough effect; an effect the other way counts as inactive or inconclusive; also: potency is read from the fitted curve at half-maximal effect; nearly all actives have a fitted effect of over 60% in size). To be noted: recombinant CYP2C19, luciferin-H EGE luminescence; series mostly up to 57.1 µM. The procedure, abridged:
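Signal comes from luciferase acting on luciferin released by CYP2C19-mediated hydroxylation of Luciferin-H EGE, 10uM (KM). Assay mix: 5nM enzyme, 50mM KPO4; 60 min at 37C with NADPH regeneration. Data normalized against 57uM ketoconazole.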

The nature of assay [15]: Confirmation and Secondary Assay for Modulators of Hemoglobin Beta Chain Splicing at IVS2 654 locus (AID 910; active = well fitted curve in the direction sought with a large enough effect; an effect the other way counts as inactive or inconclusive;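 also: HeLa cells stably carrying EGFP split by mutant beta-globin IVS2-654 intron; % of control where 0% means no effect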). To be noted: HeLa EGFP-654 splicing reporter, GFP fluorescence, 48 h; series mostly up to 38.3 µM. The gist of the method:
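HeLa cells stably expressing EGFP interrupted by β-globin IVS2-654 intron, seeded overnight in Opti-MEM/2% FCS, then treated 2 days at 37 °C. Restored splicing read as total peak GFP intensity per well by laser scanning cytometry (488 nm excitation, 500–520 nm emission); 500 nM antisense PNA as control.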

A short description of assay [16]: Confirmation and Secondary Assay for Modulators of Hemoglobin Beta Chain Splicing at IVS2 705 locus (AID 930; active = well fitted curve in the direction sought with a large enough effect; an effect the other way counts as inactive or inconclusive;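 also: HeLa cells stably expressing the EGFP-705 splicing reporter; GFP fluorescence per well restored by corrected splicing of the IVS2-705 intron in EGFP; % of control where 0% means no effect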). The note with it: HeLa EGFP-705 splicing reporter, GFP fluorescence, 48 h; series mostly up to 38.3 µM. The gist of the method: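 First, HeLa EGFP-705 cells are seeded at 500/well in Optimem with 2% FCS and left overnight. Next, compound or DMSO is added for 2 days. Finally wells are laser-scanned and total peak GFP intensity scored.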

Where [17] appears, read: measured here: cell count channel max response.
Setting [18] is: measured here: lipid channel max response.

Each structure is given as a SMILES string. Inconclusive results are not listed. Activity calls are given as the source filed them. Unless noted, calls follow the shape of the full dose curve.

3',5'-cyclic-AMP phosphodiesterase 4B (Homo sapiens), sequence (Q07343 whole entry, looked up): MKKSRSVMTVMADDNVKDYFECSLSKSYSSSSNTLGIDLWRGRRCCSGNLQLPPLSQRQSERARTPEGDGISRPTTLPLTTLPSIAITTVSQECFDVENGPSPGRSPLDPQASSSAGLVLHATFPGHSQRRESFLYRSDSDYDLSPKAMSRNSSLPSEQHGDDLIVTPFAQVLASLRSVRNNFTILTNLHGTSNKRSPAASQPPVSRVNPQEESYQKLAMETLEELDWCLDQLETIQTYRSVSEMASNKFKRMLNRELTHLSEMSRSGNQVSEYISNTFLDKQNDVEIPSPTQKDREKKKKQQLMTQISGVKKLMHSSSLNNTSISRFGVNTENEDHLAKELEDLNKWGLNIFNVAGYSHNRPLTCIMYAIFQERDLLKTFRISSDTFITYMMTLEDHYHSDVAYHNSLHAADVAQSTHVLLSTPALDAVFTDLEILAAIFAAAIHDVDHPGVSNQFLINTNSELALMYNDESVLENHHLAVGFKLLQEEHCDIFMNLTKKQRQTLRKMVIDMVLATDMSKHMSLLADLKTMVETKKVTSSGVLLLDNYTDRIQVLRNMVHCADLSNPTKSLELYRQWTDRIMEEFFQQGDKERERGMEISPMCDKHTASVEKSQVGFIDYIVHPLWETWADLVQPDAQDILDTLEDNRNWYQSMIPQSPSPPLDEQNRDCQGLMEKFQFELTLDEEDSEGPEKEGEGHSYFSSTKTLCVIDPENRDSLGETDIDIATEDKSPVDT
Glucocorticoid receptor (Homo sapiens), sequence (P04150 whole entry, looked up, the tested form may be a part): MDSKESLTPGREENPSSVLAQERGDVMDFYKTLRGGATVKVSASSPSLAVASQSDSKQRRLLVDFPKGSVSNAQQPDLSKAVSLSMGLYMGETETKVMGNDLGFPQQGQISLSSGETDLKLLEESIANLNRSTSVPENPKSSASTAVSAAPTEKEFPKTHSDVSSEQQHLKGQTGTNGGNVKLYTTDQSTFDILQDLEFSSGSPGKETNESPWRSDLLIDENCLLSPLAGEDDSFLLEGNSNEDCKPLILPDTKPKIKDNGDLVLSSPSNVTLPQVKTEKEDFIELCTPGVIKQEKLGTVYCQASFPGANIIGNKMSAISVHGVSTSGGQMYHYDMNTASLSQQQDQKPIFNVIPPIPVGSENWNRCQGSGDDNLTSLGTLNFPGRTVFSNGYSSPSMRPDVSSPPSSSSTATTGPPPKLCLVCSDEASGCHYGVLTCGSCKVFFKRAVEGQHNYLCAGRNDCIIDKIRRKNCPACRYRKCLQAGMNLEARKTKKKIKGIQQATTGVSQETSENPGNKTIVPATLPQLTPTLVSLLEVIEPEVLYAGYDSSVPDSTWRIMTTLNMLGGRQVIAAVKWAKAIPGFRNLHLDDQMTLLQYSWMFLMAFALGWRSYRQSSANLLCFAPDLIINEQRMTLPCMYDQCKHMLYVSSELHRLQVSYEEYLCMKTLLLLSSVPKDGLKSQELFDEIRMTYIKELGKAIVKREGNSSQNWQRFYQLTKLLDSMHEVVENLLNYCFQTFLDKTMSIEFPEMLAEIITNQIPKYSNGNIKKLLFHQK
Lysosomal acid glucosylceramidase (Homo sapiens), sequence (P04062 whole entry, looked up): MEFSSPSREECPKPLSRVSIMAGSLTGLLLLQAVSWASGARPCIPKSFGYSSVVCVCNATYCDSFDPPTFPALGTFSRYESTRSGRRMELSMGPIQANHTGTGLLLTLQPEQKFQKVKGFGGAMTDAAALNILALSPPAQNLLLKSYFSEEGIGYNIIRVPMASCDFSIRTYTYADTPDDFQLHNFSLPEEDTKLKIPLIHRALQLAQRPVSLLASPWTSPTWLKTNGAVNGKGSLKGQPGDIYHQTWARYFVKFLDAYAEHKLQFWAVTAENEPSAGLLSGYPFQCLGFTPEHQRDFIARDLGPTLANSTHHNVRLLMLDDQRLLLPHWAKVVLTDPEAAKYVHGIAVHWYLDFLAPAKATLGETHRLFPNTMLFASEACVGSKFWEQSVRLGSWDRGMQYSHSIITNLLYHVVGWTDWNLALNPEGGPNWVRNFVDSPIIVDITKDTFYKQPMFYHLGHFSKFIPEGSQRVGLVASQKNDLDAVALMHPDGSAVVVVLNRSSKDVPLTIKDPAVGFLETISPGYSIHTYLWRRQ
Cytochrome P450 1A2 (Homo sapiens), sequence (P05177 whole entry, looked up): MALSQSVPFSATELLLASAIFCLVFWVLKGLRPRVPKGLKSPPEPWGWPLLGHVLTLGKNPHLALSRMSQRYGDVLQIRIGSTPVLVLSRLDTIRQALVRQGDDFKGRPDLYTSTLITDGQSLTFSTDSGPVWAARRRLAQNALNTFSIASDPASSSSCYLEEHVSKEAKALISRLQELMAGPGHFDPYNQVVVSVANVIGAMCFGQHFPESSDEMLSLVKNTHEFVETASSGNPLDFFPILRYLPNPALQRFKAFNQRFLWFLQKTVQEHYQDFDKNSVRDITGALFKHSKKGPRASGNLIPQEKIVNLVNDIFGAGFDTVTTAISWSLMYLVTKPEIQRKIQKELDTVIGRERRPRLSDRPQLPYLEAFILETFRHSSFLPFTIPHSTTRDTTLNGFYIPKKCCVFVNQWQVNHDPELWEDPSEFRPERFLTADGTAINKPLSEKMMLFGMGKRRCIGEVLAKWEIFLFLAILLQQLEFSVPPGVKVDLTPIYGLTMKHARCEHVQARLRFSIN
Cytochrome P450 3A4 (Homo sapiens), sequence (P08684 whole entry, looked up): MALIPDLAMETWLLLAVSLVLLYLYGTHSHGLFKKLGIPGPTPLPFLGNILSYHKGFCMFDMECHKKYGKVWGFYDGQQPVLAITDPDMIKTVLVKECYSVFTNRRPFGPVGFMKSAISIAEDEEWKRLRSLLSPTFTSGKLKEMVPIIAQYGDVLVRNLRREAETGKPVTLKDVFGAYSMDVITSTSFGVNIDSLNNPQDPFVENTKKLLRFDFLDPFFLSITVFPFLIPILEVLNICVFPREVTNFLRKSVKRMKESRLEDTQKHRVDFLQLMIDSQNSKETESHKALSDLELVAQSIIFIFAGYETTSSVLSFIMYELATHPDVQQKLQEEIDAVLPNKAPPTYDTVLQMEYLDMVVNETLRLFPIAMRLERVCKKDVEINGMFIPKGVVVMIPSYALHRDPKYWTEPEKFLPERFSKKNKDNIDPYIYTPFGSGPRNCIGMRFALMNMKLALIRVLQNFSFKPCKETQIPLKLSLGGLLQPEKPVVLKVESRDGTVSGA
Cytochrome P450 2C19 (Homo sapiens), sequence (P33261 whole entry, looked up): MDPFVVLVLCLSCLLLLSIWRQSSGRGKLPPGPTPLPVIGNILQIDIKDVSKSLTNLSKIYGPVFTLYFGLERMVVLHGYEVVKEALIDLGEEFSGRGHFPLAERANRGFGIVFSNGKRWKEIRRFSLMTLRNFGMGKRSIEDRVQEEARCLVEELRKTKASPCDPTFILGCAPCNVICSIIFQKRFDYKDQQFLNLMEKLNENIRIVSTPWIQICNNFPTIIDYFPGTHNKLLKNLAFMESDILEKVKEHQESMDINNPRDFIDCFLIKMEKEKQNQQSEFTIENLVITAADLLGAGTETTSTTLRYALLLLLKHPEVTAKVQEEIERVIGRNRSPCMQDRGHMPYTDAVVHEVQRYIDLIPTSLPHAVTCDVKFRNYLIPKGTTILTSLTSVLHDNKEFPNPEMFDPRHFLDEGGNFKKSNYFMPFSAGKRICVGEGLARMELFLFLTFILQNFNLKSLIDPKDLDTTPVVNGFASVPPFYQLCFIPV
Cytochrome P450 2C9 (Homo sapiens), sequence (P11712 whole entry, looked up): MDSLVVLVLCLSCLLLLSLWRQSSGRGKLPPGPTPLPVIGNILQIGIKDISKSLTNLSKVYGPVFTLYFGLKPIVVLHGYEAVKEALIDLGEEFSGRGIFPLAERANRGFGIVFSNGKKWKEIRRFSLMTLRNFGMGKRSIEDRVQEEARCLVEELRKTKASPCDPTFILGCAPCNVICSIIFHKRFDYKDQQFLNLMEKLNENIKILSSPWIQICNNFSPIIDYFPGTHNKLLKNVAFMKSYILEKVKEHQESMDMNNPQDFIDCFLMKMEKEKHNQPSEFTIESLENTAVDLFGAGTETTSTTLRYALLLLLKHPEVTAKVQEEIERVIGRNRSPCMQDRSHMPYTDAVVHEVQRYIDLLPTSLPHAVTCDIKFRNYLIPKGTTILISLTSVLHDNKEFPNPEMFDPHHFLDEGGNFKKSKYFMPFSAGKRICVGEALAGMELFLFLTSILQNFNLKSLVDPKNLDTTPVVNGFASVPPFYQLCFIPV

Consider `O=S(=O)(c1ccccc1)N1CCC2(CCN(Cc3nccs3)CC2)CC1`, for which the Potency was > 11.4 µM (inactive) in assay [1] and > 46 µM (inactive) in assay [5]. For the same compound, the activity change, negative = inhibition was 19.1% (inactive) in assay [2] and 0.281% (inactive) in assay [8]. In addition, the Potency result in assay [3], in assay [6] and in assay [7] was “inactive” in each case. The activity, negative = inhibition in assay [4] is -4.54% (inactive). Besides, the max response in [8] (setting [17]) worked out at 4.88%; in assay [8] (setting [18]) it was 7.01%. For the same compound, the outcome in assay [9] was inactive.
In the case of `N#Cc1ccc(CN2CCC3(CC2)CCN(C(=O)c2cc(C(F)(F)F)cc(C(F)(F)F)c2)CC3)cc1`, the results for the Potency in assay [1] and in assay [5] were > 11.4 µM (inactive) and > 46 µM (inactive), respectively. For the same compound, the results for the activity change, negative = inhibition in assay [2] and in assay [8] were 7.04% (inactive) and 1.9% (inactive), respectively. Besides, the Potency result in [3], in [6] and in [7] was “inactive” in each case. Also, in assay [4], the activity, negative = inhibition was 3.33% (inactive). Moreover, the results for the max response in assay [8] (setting [17]) and in [8] (setting [18]) were 7.25% and 11%, respectively. Moreover, in assay [9], the result was inactive.
As for `O=C(c1ccco1)N1CCC2(CCN(Cc3ccncc3)CC2)CC1`, the Potency was > 11.4 µM (inactive) in assay [1], 20 µM (active) in assay [3], > 46 µM (inactive) in assay [5] and 7.94 µM (active) in assay [10]. The activity change, negative = inhibition in assay [2] was 1.28% (inactive); in assay [8], 6.5% (inactive). The activity, negative = inhibition in assay [4] is -11.4% (inactive). Also, the Potency entry in assay [6], in assay [7] and in assay [11] was “inactive” throughout. The max response is 12.7% in assay [8] (setting [17]) and 20.5% in [8] (setting [18]). Further, the outcome in [9] was inactive.
As to `CN(C)c1ccc(-c2cncnc2NCc2ccccc2)cc1`, the Potency in assay [1] was > 11.4 µM (inactive); in [3] it was 1 µM (active); in assay [12] it was > 46 µM (inactive); in assay [5], > 46 µM (inactive); in assay [14], 0.398 µM (active). The activity change, negative = inhibition in assay [2] was -0.796% (inactive); in assay [8], 9.86% (inactive). In addition, the activity, negative = inhibition in assay [4] was -2.24% (inactive). Also, the Potency entry in assay [13] and in assay [15] was “inactive” each time. Besides, the call in assay [16] and in [9] was inactive. The max response in assay [8] (setting [17]) was -3.1%; in [8] (setting [18]), 16.1%.
As to `CC(C)CN1CC2(CCN(C(=O)c3cccc(F)c3)CC2)C1`, the figures for the Potency in assay [1] and in assay [5] were > 11.4 µM (inactive) and > 46 µM (inactive), respectively. The activity change, negative = inhibition is 10.2% (inactive) in assay [2] and 2.36% (inactive) in assay [8]. For the same compound, the Potency result in [3], in assay [6] and in [7] was “inactive” each time. Further, the activity, negative = inhibition in [4] is -19.8% (inactive). The max response was 11.5% in assay [8] (setting [17]) and 16.2% in [8] (setting [18]). For the same compound, in assay [9], the result was inactive.
As for `O=C(Oc1ccccc1)N1CCC2(CC1)CCN(c1ccncc1)CC2`, the Potency was > 11.4 µM (inactive) in assay [1] and > 46 µM (inactive) in assay [5]. Also, the activity change, negative = inhibition in [2] is 9.96% (inactive); in [8], 1.8% (inactive). Besides, the Potency result in [3], in assay [6] and in [7] was “inactive” in each case. The activity, negative = inhibition in assay [4] was 16.5% (inactive). The max response in assay [8] (setting [17]) was -5.74%; in assay [8] (setting [18]) it was -3.08%. The result in assay [9] was inactive.
Turning to `Cc1noc(C)c1C(=O)N1CCC2(CCCN(Cc3ccc(C#N)cc3)C2)CC1`, the Potency in assay [1] is > 11.4 µM (inactive); in [5], > 46 µM (inactive). The activity change, negative = inhibition in assay [2] is 4.42% (inactive); in assay [8], 6.31% (inactive). Moreover, the Potency result in assay [3], in assay [6] and in assay [7] was “inactive” throughout. In addition, the activity, negative = inhibition in assay [4] is 3.17% (inactive). Also, the results for the max response in [8] (setting [17]) and in [8] (setting [18]) were 22.7% and 33.4%, respectively. Besides, in [9], the result was inactive.
